Most compounds without a hit are left out; they make up all but 1.3% or so of the library.
STK33 kin inh – STK33 kinase inhibitors, primary screen, biochemical, luminescence, ADP-Glo, MBP substrate; inhibition, % at 12.5 µM; 27,000 tested, 0.44% active; AID 2322, 2010; in the data active means inhibition above about 20%
ID4 binder – binders of human ID4 protein, primary screen, biochemical, small molecule microarray, single point. DNA-binding protein inhibitor ID-4 (Homo sapiens), P47928. 31,000 tested, 1.2% active. calls only. Flag-ID4 binding, fluorescence F/B; call rule not given here;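 further: a binder raises fluorescence above local background on the spot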
Target sequence (P47928 whole entry, looked up): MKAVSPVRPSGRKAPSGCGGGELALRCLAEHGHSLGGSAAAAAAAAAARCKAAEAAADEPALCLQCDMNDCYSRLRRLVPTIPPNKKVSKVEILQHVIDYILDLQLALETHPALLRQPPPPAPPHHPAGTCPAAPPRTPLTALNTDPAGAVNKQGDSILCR
Of the large screens only hits and unclear results are named; the others gave an inactive call.

C[C@H]1CN([C@@H](C)CO)C(=O)c2cc(NC(=O)Nc3ccc4c(c3)OCO4)ccc2O[C@H]1CN(C)C	none
C=CC[C@@]1(C(=O)NCc2ccccc2)N=C(c2ccc(OCCCO)cc2)O[C@@H]1c1ccccc1	none (no result: ID4 binder)
C[C@@H]1CN([C@@H](C)CO)C(=O)c2cc(C#Cc3cccnc3)cnc2O[C@@H]1CN(C)Cc1ccncc1	ID4 binder active (no result: STK33 kin inh)
CC(=O)NNC(=O)N1Cc2ccccc2Oc2ccc(Cl)cc21	ID4 binder active (no result: STK33 kin inh)
NCCCCCCNC(=O)[C@@H]1C[C@@H]2C(=O)N[C@@H](Cc3ccccc3)C(=O)N2[C@@H]1c1ccc(O)cc1	ID4 binder active
COC(=O)c1cc(-c2ccccc2)sc1NC(=S)Nc1ccn(C)n1	none
O=C(NCc1ccccn1)C(=O)Nc1ccc(Cl)c(Cl)c1	none
C[C@H](CO)N1C[C@H](C)[C@@H](CN(C)S(=O)(=O)c2ccc(Cl)cc2)Oc2ccc(NC(=O)NC3CCCCC3)cc2C1=O	ID4 binder active (no result: STK33 kin inh)
C=C(C)C(=O)O[C@H]1[C@H]2C(=C)C(=O)O[C@@H]2C[C@@H](C)/C=C/C(=O)[C@](C)(O)[C@@H]1OC(C)=O	none (no result: ID4 binder)
O=c1c(O)c(-c2ccc(O)c(O)c2)oc2cc(O)cc(O)c12	STK33 kin inh 38.3
COc1ccc(S(=O)(=O)N(C)C[C@@H]2Oc3ccc(NC(=O)CCCN(C)C)cc3C(=O)N([C@H](C)CO)C[C@@H]2C)cc1	none (no result: STK33 kin inh)
COc1ccccc1NC(=O)c1ccc(OCC(=O)Nc2cc(Cl)cc(Cl)c2)cc1	none
C[C@@H]1CN([C@H](C)CO)C(=O)c2cc(C#Cc3cccnc3)cnc2O[C@H]1CN(C)Cc1cccnc1	none (no result: STK33 kin inh)
O=C(C[C@H]1CC[C@@H](NC(=O)C2CCC2)[C@@H](CO)O1)NCCCN1CCOCC1	ID4 binder active (no result: STK33 kin inh)
N=C1S/C(=C/c2ccco2)C(=O)N1c1nccs1	none (no result: ID4 binder)
CNC[C@@H]1OCCCC[C@H](C)Oc2ccc(NS(=O)(=O)c3cn(C)cn3)cc2C(=O)N([C@@H](C)CO)C[C@@H]1C	ID4 binder active (no result: STK33 kin inh)
O=C(Cn1c(=O)oc2ccccc21)Nc1sc2c(c1C(=O)O)CCCC2	ID4 binder active
O=C(NC(NCc1ccccn1)(C(F)(F)F)C(F)(F)F)c1cccnc1	none (no result: ID4 binder)
CNC[C@H]1Oc2c(NC(=O)c3cnccn3)cccc2C(=O)N([C@H](C)CO)C[C@H]1C	none (no result: STK33 kin inh)
Cc1ccc(C(=O)NCCN2CCOCC2)cc1S(=O)(=O)N1CCCCC1	none
OC(c1ccccc1)c1oc2ccccc2c1-c1cnn(-c2ccccc2)c1 (stereo not drawn)	none (no result: ID4 binder)
CCC(=O)N(C)C[C@H]1Oc2ncc(C#Cc3ccncc3)cc2C(=O)N([C@H](C)CO)C[C@H]1C	none (no result: STK33 kin inh)
CC(C)C(=O)Nc1sc2c(c1C(=O)Nc1cccnc1)CCCC2	none
NC(=O)[C@@H]1[C@H]2C(=O)O[C@H](c3ccccc3)[C@H](c3ccccc3)N2[C@H](c2ccc(OCCO)cc2)[C@@]12C(=O)Nc1ccc(C#CC3(O)CCCCCC3)cc12	STK33 kin inh 22.1
Cc1noc(C)c1NC(=O)N(C)C[C@@H]1OCCCC[C@H](C)Oc2ccc(NS(=O)(=O)c3cccs3)cc2C(=O)N([C@@H](C)CO)C[C@@H]1C	ID4 binder active (no result: STK33 kin inh)
C[C@@H]1CCCCO[C@@H](CN(C)S(=O)(=O)c2cccs2)[C@@H](C)CN([C@H](C)CO)C(=O)c2cc(NS(C)(=O)=O)ccc2O1	none
CNC[C@@H]1Oc2ccc(NC(=O)Nc3ccc4c(c3)OCO4)cc2CC(=O)N([C@@H](C)CO)C[C@@H]1C	none
Cc1ccc(C(=O)Nc2ccccc2C(=O)N2CCN(c3ccccc3)CC2)cc1S(=O)(=O)N1CCCCC1	none
CC(=O)Nc1ccc(NC(=O)CNS(=O)(=O)c2c(C)cc(C)cc2C)cc1	ID4 binder active
CNC[C@@H]1Oc2ncc(C3=CCCC3)cc2C(=O)N([C@@H](C)CO)C[C@@H]1C	none (no result: STK33 kin inh)
Cc1nc2ccccc2n1CC(O)COc1ccc(C(=O)O)cc1 (stereo not drawn)	none
O=C(Nc1ccccc1C(=O)O)c1ccc(Br)c(S(=O)(=O)N2CCOCC2)c1	ID4 binder active
Cc1cc(C)nc(SCC(=O)Nc2ccc(C(=O)O)cc2)n1	none
CN1CCN(C2=Cc3ccccc3Oc3ccc(Cl)cc32)CC1	none
